Measured values reported in ChEMBL document CHEMBL3988442, “University of Dundee, Small-Polar-MMV Screening Library” (2021).
For some assays here: Entries with a potency or affinity are not part of this list.

How the values were obtained:
Design in all cases: scale not given: direction of the effect not stated beside the values
[1] = molecular target: Protein translocase subunit SecA (Escherichia coli (strain K12)) (UniProt P10408); assay: Assay to Identify E. coli SecA ATPase Inhibitors; assay type: functional; details: 30 µM
[2] = molecular target: T1, Ubiquitin-activating enzyme e1, putative (Leishmania donovani (strain BPK282A1)) (UniProt E9BSI1); assay: Leishmania donovani Ubiquitin Activating Enzyme (LdE1); assay type: functional; details: 30 µM
T1 sequence (whole entry): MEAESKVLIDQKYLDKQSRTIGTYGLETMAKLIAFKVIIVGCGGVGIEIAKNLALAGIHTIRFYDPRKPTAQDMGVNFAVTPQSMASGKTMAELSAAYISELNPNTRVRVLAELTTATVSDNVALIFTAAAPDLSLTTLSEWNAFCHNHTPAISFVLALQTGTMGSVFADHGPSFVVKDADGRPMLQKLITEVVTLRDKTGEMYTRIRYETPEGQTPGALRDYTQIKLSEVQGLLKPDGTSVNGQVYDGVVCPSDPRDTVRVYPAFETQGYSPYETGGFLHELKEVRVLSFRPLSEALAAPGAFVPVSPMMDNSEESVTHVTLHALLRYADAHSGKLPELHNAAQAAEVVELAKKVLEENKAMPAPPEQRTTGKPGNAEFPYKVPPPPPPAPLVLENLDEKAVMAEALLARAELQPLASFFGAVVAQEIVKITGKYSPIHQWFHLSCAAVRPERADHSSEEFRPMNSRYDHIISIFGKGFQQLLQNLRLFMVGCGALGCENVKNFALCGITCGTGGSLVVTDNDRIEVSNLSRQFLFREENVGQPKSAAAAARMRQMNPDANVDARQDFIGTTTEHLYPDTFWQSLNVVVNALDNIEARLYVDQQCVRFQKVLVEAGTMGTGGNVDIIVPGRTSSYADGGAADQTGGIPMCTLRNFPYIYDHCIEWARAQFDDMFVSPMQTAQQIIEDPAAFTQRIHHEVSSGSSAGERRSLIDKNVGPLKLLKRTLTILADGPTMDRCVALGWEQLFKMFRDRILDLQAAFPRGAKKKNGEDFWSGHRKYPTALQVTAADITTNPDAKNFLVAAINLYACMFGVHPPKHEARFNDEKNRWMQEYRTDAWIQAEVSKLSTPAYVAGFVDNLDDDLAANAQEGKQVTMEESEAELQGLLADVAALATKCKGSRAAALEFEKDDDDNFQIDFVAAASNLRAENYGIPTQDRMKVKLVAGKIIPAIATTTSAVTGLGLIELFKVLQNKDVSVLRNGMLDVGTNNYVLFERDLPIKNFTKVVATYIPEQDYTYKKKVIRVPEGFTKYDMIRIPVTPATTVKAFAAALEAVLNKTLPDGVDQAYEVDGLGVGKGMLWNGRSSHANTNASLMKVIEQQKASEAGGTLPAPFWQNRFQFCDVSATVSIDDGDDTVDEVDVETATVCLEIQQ

[3] = molecular target: Sialic acid-binding Ig-like lectin 9 (Homo sapiens) (UniProt Q9Y336); assay: Hs-Siglec9 ALPHAscreen SOP 20170721; details: 10 µM
Trypanosoma cruzi = assay: Trypanosoma cruzi phosphomannomutase and mannose-1-phosphate guanylyltransferase assay; assay type: functional; details: 10 µM
[4] = molecular target: T2, Arginase-2, mitochondrial (Homo sapiens) (UniProt P78540); assay: in vitro enzyme assay to detect the production of urea directly proportional to the activity of Arginase II; assay type: functional; details: 33.3 µM; also: in the data most compounds retested in dose-response had high values
T2 sequence (whole entry): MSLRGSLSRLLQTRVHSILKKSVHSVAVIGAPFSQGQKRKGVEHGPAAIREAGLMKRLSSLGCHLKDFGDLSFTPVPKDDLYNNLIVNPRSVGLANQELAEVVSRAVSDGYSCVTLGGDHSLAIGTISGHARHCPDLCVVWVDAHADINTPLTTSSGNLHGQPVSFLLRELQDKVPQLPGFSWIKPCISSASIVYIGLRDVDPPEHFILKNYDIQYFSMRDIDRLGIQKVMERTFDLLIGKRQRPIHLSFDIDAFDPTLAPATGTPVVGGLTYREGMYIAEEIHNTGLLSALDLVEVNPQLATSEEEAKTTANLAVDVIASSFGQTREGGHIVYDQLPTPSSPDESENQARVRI

[5] = molecular target: T3, Proteasome subunit beta (Trypanosoma cruzi) (UniProt O96673); assay: Trypanosoma cruzi proteasome chymotrypsin-like activity (TcProtChymo) assay.; also: in the data most compounds retested in dose-response had high values; assay type: functional; details: 9.37 µM
T3 sequence (whole entry): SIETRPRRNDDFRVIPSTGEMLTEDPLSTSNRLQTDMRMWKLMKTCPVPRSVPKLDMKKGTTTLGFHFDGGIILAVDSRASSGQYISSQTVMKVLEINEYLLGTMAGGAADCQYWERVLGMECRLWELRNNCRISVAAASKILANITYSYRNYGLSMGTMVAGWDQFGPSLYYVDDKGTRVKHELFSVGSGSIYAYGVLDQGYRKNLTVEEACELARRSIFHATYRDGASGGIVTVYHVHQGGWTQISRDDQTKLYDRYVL

Homo sapiens = organism: Homo sapiens; assay: To identify inhibition of the IFN signalling (Jak-Stat) pathway via expression of an eGFP reporter gene under the control of an IFN-stimulated response element (ISRE) containing MxA promoter.; assay type: functional; details: 30 µM
[6] = molecular target: T4, Tyrosyl-tRNA synthetase, putative (Trypanosoma cruzi (strain CL Brener)) (UniProt Q4DSP6); assay: Trypanosoma cruzi tyrosyl tRNA synthetase (TcYRS) _High Tyrosine SOP; assay type: functional; details: 30 µM; also: in the data most compounds retested in dose-response had high values
T4 sequence (whole entry): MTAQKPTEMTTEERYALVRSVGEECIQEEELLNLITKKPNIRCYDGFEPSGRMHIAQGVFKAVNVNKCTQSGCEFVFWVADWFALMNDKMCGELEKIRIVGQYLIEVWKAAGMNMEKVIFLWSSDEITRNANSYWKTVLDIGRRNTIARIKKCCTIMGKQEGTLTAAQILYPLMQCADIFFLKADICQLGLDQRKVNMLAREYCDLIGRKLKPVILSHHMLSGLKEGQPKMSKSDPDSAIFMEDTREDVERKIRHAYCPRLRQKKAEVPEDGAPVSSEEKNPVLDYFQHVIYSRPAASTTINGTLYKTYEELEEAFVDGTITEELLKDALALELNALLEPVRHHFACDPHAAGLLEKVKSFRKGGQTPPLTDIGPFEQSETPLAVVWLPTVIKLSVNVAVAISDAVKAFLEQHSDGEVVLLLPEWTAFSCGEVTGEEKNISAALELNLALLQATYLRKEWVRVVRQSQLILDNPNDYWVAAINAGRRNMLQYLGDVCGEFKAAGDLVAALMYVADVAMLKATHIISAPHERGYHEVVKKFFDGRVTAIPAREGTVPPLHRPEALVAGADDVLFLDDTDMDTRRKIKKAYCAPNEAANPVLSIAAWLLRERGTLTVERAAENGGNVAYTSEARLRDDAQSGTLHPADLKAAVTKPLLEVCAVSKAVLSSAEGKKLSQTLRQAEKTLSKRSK

[7] = molecular target: T4, Tyrosyl-tRNA synthetase, putative (Trypanosoma cruzi (strain CL Brener)); assay: Trypanosoma cruzi tyrosyl tRNA synthetase (TcYRS) SOP; assay type: functional; details: 30 µM
[8] = molecular target: Chromo domain-containing protein 1 (Saccharomyces cerevisiae (strain ATCC 204508 / S288c) (Baker's yeast)) (UniProt P32657); assay: ScCHD-1 Enzyme Inhibition Assay; assay type: functional; details: 30 µM; also: in the data most compounds retested in dose-response had high values
Chromo domain-containing protein 1 (Saccharomyces cerevisiae (strain ATCC 204508 / S288c) (Baker's yeast)), sequence (P32657 whole entry, the tested form may be a part): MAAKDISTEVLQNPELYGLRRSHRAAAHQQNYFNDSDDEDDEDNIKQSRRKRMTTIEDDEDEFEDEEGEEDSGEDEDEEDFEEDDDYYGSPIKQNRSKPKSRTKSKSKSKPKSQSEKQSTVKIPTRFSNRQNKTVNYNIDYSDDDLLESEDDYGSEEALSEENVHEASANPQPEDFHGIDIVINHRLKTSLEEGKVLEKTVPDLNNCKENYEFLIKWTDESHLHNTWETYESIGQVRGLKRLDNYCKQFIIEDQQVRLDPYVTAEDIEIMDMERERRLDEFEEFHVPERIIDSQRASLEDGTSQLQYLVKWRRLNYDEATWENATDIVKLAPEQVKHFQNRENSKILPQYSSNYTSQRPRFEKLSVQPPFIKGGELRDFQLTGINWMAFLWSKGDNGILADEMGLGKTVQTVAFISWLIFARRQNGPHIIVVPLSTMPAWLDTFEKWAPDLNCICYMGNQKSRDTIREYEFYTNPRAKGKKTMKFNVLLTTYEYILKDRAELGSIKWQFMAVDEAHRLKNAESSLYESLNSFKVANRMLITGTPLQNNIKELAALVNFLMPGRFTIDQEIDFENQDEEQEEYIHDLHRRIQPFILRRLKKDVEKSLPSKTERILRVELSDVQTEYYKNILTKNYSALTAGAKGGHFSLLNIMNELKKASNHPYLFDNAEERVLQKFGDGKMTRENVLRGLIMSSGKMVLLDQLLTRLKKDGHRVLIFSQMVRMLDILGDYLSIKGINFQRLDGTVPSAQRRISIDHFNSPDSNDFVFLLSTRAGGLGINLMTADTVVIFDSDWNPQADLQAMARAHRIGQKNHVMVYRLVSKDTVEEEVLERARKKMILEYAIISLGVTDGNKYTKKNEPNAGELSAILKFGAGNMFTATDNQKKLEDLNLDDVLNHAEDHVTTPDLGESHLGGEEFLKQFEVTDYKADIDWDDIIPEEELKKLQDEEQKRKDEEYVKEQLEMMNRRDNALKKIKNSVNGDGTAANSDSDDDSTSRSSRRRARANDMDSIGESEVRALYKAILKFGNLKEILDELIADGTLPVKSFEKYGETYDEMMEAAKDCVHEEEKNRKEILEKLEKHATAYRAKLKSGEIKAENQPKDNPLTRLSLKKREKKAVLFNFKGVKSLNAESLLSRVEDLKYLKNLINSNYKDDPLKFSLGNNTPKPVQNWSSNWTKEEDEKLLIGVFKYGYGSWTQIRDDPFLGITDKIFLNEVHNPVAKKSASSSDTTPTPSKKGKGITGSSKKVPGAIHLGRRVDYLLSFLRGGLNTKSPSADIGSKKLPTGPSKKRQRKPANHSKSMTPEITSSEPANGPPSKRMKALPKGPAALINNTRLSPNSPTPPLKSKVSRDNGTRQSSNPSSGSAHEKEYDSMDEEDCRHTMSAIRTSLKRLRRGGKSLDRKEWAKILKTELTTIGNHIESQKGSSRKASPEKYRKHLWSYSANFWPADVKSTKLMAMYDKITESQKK

Protein translocase subunit SecA (Escherichia coli (strain K12)), sequence (P10408 whole entry): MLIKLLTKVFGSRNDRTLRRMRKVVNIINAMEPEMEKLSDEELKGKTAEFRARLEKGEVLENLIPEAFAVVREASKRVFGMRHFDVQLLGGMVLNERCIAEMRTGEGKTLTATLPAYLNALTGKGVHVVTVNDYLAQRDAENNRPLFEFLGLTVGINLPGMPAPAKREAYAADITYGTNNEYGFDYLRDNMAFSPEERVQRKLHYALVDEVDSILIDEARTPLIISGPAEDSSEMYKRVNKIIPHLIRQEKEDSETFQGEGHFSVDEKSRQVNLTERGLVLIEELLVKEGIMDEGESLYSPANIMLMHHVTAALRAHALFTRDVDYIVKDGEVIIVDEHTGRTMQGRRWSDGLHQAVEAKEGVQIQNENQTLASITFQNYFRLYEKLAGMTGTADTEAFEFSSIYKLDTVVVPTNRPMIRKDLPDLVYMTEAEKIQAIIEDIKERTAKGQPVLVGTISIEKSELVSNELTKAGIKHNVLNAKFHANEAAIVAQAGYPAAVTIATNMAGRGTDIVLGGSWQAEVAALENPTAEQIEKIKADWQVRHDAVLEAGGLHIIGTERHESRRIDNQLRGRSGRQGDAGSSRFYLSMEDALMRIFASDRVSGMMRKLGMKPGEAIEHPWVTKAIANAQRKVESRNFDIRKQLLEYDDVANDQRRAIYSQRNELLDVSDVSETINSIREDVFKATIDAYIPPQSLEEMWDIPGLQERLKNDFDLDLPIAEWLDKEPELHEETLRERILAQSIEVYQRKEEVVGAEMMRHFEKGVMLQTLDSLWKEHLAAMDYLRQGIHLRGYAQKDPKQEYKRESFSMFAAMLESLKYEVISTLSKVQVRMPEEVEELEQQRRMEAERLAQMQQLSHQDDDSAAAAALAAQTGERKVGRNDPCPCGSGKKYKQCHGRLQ
Sialic acid-binding Ig-like lectin 9 (Homo sapiens), sequence (Q9Y336 whole entry): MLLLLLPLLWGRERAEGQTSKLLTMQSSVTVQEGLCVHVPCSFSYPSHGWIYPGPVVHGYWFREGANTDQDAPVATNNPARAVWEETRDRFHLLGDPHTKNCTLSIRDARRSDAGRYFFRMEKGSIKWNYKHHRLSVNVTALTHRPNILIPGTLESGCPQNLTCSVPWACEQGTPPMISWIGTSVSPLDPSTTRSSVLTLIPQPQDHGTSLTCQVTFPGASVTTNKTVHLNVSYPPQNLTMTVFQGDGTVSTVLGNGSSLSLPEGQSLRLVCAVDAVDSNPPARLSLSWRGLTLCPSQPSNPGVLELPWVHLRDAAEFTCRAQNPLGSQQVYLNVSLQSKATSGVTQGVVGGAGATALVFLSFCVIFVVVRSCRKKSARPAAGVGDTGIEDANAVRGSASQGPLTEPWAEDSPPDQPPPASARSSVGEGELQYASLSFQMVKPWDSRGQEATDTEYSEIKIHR

Row | Compound | Percent Effect [1] | Percent Effect [2] | Percent Effect [3] | Percent Effect (Trypanosoma cruzi) | Percent Effect [4] | Percent Effect [5] | Percent Effect (Homo sapiens) | Percent Effect [6] | Percent Effect [7] | Percent Effect [8]
1 | CC(C)c1cc(C(F)(F)F)n2nc(CCC(=O)O)nc2n1 | 1.24% | 14.7% | -8.51% | -3.94% | 2.65% | 10.5% | 19.8% | 6.35% | 7.5% | -17.9%
2 | CC(C)NC(=O)C1CN(C(=O)c2ccco2)CC12CCOCC2 (stereo not given) | -1.7% | 9.09% | -6.62% | 3.41% | 3.24% | 10.2% | -3.41% | 8.95% | 12.8% | -4.15%
3 | COCCN1CCN(Cc2cccc(C(N)=O)c2)CC1C (stereo not given) | -2.01% | 29.3% | -8.56% | 2.81% | -2.66% | 17.6% | 16.2% | 2.63% | 12.8% | -19.1%
4 | Cc1csc2ncc(-c3ccnc(N4CCN(C)CC4)n3)c(=O)n12 | -1.31% | 0% | -2.78% | -3.21% | -0.444% | -0.933% | 0.181% | -3.68% | -10.3% | -10.1%
5 | Cc1ccc(-c2nc(CCNC(=O)CCN3CCOC3=O)co2)cc1 | -3.11% | 5.33% | 5.5% | -0.602% | 8.87% | 7.72% | 33.2% | 6.84% | 5.13% | -8.83%
6 | Cn1nc2c(cc1=O)CN(Cc1nc(-c3cccs3)no1)CC2 | -4.37% | 5.33% | 3.65% | 1.61% | -1.77% | 13.7% | 12.3% | -0.526% | 2.56% | -8.34%
7 | CCC1c2ccsc2CCN1C(=O)NCCNc1ncccn1 (stereo not given) | 0.216% | 15.4% | -5.88% | 6.29% | 6.15% | 9.3% | 10% | 6.22% | 22.9% | -7.01%
8 | CC1CN(c2ccc(CNC(=O)c3ccn(C)c(=O)c3)cn2)CCO1 (stereo not given) | -4.46% | 16% | 0.777% | 1.61% | 5.32% | 7.72% | 6.29% | 3.68% | 15.4% | -8.09%
9 | CC(C)N1CCO[C@H]2CN(C(=O)c3ccc(N(C)C)cc3)C[C@H]21 | -3.12% | 1.3% | -9.38% | -6.13% | 3.64% | 15.6% | 4.68% | 8.95% | 12.8% | -3.55%
10 | COc1c(CNC2CCSc3ccc(F)cc32)c(C)nn1C (stereo not given) | 0.667% | 13% | 7.38% | -0.373% | -12.5% | 10.9% | 64.7% | 5.88% | 11.8% | -4.85%
11 | Cc1cc(CN(C)C(=O)NCC(C)N2CCc3ccccc32)no1 (stereo not given) | -2.85% | -2.6% | 14.4% | 1.31% | -2.25% | -2.46% | -9.63% | 7.84% | 7.06% | 4.85%
12 | Cc1ccc2oc(C(=O)N3CCC(C(=O)N4CCCC4)CC3)cc2n1 | -3.66% | 7.69% | 1.13% | 2.35% | 6.56% | -0.768% | 7.89% | 9.09% | 18.1% | -0.651%
13 | CC[C@@H]1N(Cc2ccsc2)CCC[C@]12CCC(=O)N2C | -5.65% | 3.9% | -0.653% | -1.69% | 1.37% | 2.66% | 32.3% | -0.966% | -12.5% | 0.966%
14 | Cc1csc(N2CCCN(C(=O)c3cnns3)CC2)n1 | -2.47% | -2.67% | -0.659% | -0.803% | -1.33% | -0.255% | -0.448% | 0.526% | 0% | 4.48%
